About 83,000 compounds went through this panel and 20% of them were active in at least one assay; those are over-represented in the sample as a whole.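 Activity criterion: percent growth below 10, measured after cells in 96-well plates were exposed to a single compound concentration for 48 hours.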 A number with no mark means an inactive call. Calls of active or inactive are those of the source.

Among the test systems are NCI-H23 lung; NCI-H226 lung; NCI-H322M lung; HOP-62 NSCLC; NCI-H460 lung; HOP-92 NSCLC; NCI-H522 lung; A549/ATCC NSCLC; 786-0 renal; COLO 205 colon.
Assay in all cases: NCI-60 one-dose screen, 48 h (100 = growth as untreated, 0 = no growth, -100 = all killed)
Conditions in all cases: 10 µM unless noted

Turning to `COc1ccc2c(c1)oc1c(C)c3c(c(C)c12)C(=O)N(N)C3=O`, the growth in the test with NCI-H23 lung was 50.4%; with NCI-H226 lung it was -11.6% (active); in the test with NCI-H322M lung, 32.3%; in the test on HOP-62 NSCLC it was 14.8%; in the test with NCI-H460 lung it was 8% (active); in the test with HOP-92 NSCLC, 29%. In addition, the growth in the test on NCI-H522 lung is 49.5%; in the test on A549/ATCC NSCLC, 24.1%; in the test on 786-0 renal, -39.6% (active); with COLO 205 colon, 39.5%.
With `CC1(C)CC[C@]23CC[C@]4(C)[C@H](CC[C@@H]5[C@@]6(C)CCCNC(C)(C)[C@@H]6CC[C@]54C)[C@H]2[C@H]1OC3`, the growth was 41.2% in the test with NCI-H23 lung; 34.8% in the test on NCI-H226 lung; -21.4% (active) with NCI-H322M lung; 27.7% with HOP-62 NSCLC; -60.6% (active) in the test on NCI-H460 lung; -37.2% (active) with HOP-92 NSCLC. Also, the growth with NCI-H522 lung was 9.35% (active); in the test on A549/ATCC NSCLC, -45.6% (active); in the test on 786-0 renal it was -96.2% (active); in the test on COLO 205 colon, -68.2% (active).
Consider `NC1[C@H](c2c[nH]c3ccccc23)c2c([nH]c3ccccc23)[C@H]1c1c[nH]c2ccccc12` (stereo not given in full), for which the growth with NCI-H23 lung was 85.7%; in the test with NCI-H226 lung, 92.1%; in the test on NCI-H322M lung it was 91.6%; with HOP-62 NSCLC, 90.1%; in the test on NCI-H460 lung it was 97.1%; in the test with HOP-92 NSCLC, 84.2%. In addition, the growth with NCI-H522 lung is 88.5%; in the test with A549/ATCC NSCLC, 90.6%; with 786-0 renal, 96.4%; in the test with COLO 205 colon it was 110%.
`C[C@H](c1nc2ccc(N)cc2[nH]1)[C@H]1CC[C@H]2[C@@H]3CCC4=CC(=O)CC[C@]4(C)[C@H]3CC[C@]12C`: the growth was 85.8% with NCI-H23 lung; 91% in the test with NCI-H226 lung; 91.7% in the test on NCI-H322M lung; 96.2% in the test on HOP-62 NSCLC; 97.1% in the test on NCI-H460 lung; 43.9% with HOP-92 NSCLC. Besides, the growth in the test with NCI-H522 lung is 84.3%; in the test with A549/ATCC NSCLC it was 96.7%; with 786-0 renal it was 59.4%; in the test with COLO 205 colon, 81.4%.
`O=C1OC(Cc2ccccc2)C1c1ccccc1` (stereo not given): the growth is 106% with NCI-H23 lung; 102% in the test on NCI-H226 lung; 110% in the test on NCI-H322M lung; 104% in the test with HOP-62 NSCLC; 107% in the test on NCI-H460 lung; 104% in the test with HOP-92 NSCLC. The growth was 89.7% in the test with NCI-H522 lung, 95.9% in the test with A549/ATCC NSCLC, 102% with 786-0 renal and 109% in the test on COLO 205 colon.
`COc1ccc(C(=O)c2cc(C)c(OC)c(C)c2)c(OC)c1N(C(=O)CCl)C(=O)CCl`: the growth in the test on NCI-H23 lung was 20.8%; with NCI-H226 lung it was 7.88% (active); in the test on NCI-H322M lung, 36.2%; with HOP-62 NSCLC, 9.36% (active); in the test with NCI-H460 lung, 1.32% (active); in the test with HOP-92 NSCLC it was 7.45% (active). Also, the growth with NCI-H522 lung was 6.33% (active); with A549/ATCC NSCLC, 13.4%; in the test on 786-0 renal it was 13.2%; in the test with COLO 205 colon, -39.4% (active).
For `C=C(C)[C@@H]1CC[C@]2(C(=O)N3CCN(C)CC3)CC[C@]3(C)[C@H](CC[C@@H]4[C@@]5(C)CC[C@H](O)C(C)(C)[C@@H]5CC[C@]43C)[C@@H]12`, the growth with NCI-H23 lung is -14.5% (active); in the test with NCI-H226 lung it was 129%; in the test on NCI-H322M lung, 10.4%; in the test with HOP-62 NSCLC it was 55.6%; in the test with NCI-H460 lung, -69.5% (active); in the test with HOP-92 NSCLC, 14.5%. Further, the growth in the test on NCI-H522 lung is -89.6% (active); in the test with A549/ATCC NSCLC, -82.4% (active); in the test on 786-0 renal it was -95.1% (active); in the test on COLO 205 colon, -69.2% (active).
Take `N#Cc1cc(-c2nc3ccccc3s2)c(=O)n(NS(=O)(=O)c2ccccc2)c1N`: the growth in the test with NCI-H23 lung is 102%; with NCI-H226 lung, 85.7%; in the test with NCI-H322M lung, 108%; with HOP-62 NSCLC, 90.1%; in the test with NCI-H460 lung it was 106%; with HOP-92 NSCLC, 104%. The growth in the test on NCI-H522 lung is 94.2%; with A549/ATCC NSCLC it was 117%; with 786-0 renal, 106%; in the test on COLO 205 colon it was 122%.
In the case of `COc1ccc(/C=C2\Oc3cc(OCCCCCN4CCCCC4)ccc3C2=O)cc1OC`, the growth was 78.6% in the test on NCI-H23 lung; 83.1% in the test on NCI-H226 lung; 97.9% with NCI-H322M lung; 97.4% with HOP-62 NSCLC; 59.2% in the test on NCI-H460 lung; 54.4% in the test with HOP-92 NSCLC. Also, the growth in the test with NCI-H522 lung is 89.9%; with A549/ATCC NSCLC it was 88.7%; in the test on 786-0 renal it was 84.4%; in the test with COLO 205 colon, 98.5%.
For `Cc1ccc(S(=O)(=O)NNC(=O)/C(=C\c2ccc(Cl)cc2)c2nc3ccccc3s2)cc1`, the growth in the test on NCI-H23 lung is 96.4%; in the test on NCI-H226 lung, 81.2%; with NCI-H322M lung, 92.7%; with HOP-62 NSCLC it was 109%; with NCI-H460 lung, 86%; in the test on HOP-92 NSCLC, 87.3%. The growth is 91.7% in the test on NCI-H522 lung, 91.9% in the test with A549/ATCC NSCLC, 99.5% with 786-0 renal and 117% in the test with COLO 205 colon.
With `Cn1cc(-c2csc(-c3c[nH]c4ccccc34)n2)c2ccnc(Cl)c21`, the growth was 86.9% in the test with NCI-H23 lung; 60.5% in the test with NCI-H226 lung; 88.9% in the test on NCI-H322M lung; 119% in the test on HOP-62 NSCLC; 74.2% in the test on NCI-H460 lung; 64% in the test with HOP-92 NSCLC. Further, the growth in the test on NCI-H522 lung was 52.5%; with A549/ATCC NSCLC, 59%; in the test with 786-0 renal, 59.1%; in the test with COLO 205 colon, 46.7%.
With `CN1CCN(C(=O)[C@]23CCC(C)(C)C[C@H]2C2=CC[C@@H]4[C@@]5(C)C/C(=C/c6cccnc6)C(=O)C(C)(C)[C@@H]5CC[C@@]4(C)[C@]2(C)CC3)CC1`, the growth in the test on NCI-H23 lung is 72.8%; in the test with NCI-H226 lung, 79.7%; in the test with NCI-H322M lung, 96.3%; with HOP-62 NSCLC it was 85.2%; in the test on NCI-H460 lung, 31.9%; with HOP-92 NSCLC, 40.7%. In addition, the growth in the test on NCI-H522 lung was 49.4%; in the test with A549/ATCC NSCLC, 47%; in the test with 786-0 renal, 73.7%; with COLO 205 colon, 42.9%.
Consider `O=C(/C=C/c1c(-c2ccc(Cl)cc2)nn(-c2ccccc2)c1C(F)(F)F)c1ccc(Cl)cc1`, for which the growth was 80.8% in the test with NCI-H23 lung; 101% in the test with NCI-H226 lung; 93.3% in the test on NCI-H322M lung; 90.9% in the test on HOP-62 NSCLC; 82.3% in the test with NCI-H460 lung; 65.1% in the test with HOP-92 NSCLC. Further, the growth is 78.9% in the test with NCI-H522 lung, 81.3% with A549/ATCC NSCLC, 95.9% with 786-0 renal and 110% in the test on COLO 205 colon.
In the case of `COc1cc2nc(-c3ccc(C(F)(F)F)cc3)cc(OCCCN3CCOCC3)c2cc1OC`, the growth in the test with NCI-H23 lung is 56.5%; with NCI-H226 lung, -10.5% (active); in the test on NCI-H322M lung it was 57.2%; in the test with HOP-62 NSCLC it was 51.9%; with NCI-H460 lung it was 18.5%; in the test on HOP-92 NSCLC it was 11.2%. Besides, the growth is 14.6% with NCI-H522 lung, 29% with A549/ATCC NSCLC, 21.5% in the test with 786-0 renal and 20% in the test with COLO 205 colon.
In the case of `Cc1ccc(-n2c3c(c(-c4ccccc4)c2-c2ccccc2)C2=NCCN2C=N3)cc1`, the growth in the test with NCI-H23 lung is 84.2%; in the test with NCI-H226 lung, 72%; in the test on NCI-H322M lung, 96.6%; with HOP-62 NSCLC, 97.6%; in the test on NCI-H460 lung, 90.9%; with HOP-92 NSCLC, 87%. The growth is 80.2% in the test on NCI-H522 lung, 93.7% in the test on A549/ATCC NSCLC, 95% in the test on 786-0 renal and 101% in the test with COLO 205 colon.

These data come from PubChem BioAssay (NCI).
